# Nrf2 activator: activators of Nrf2 (ARE) signaling | AREc32 ARE-luciferase reporter (MCF7-derived line), luminescence, 24 h | AID 624171 | Potency, µM (series often up to 46.1 µM), inactives show at the highest dose activation, usual class: activators | 410,000 compounds, 0.31% hits; note: % of control where 0% means no effect; nearly all actives have a fitted effect of over 65% in size
#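 Cells of the AREc32 ARE-luciferase line are plated in OPTI-MEM containing 5% FBS and left overnight at 37 deg C. Compounds are pinned in, incubation continues 24 hr, and firefly luciferase signal is then measured.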
# A549 tox: counter-screen for Nrf2 inhibitors: cytotoxicity in A549 cells; Potency, µM (top dose mostly 46 µM), for the others: at the highest dose activity change, negative = cytotoxicity, actives largely listed as inhibitors; AID 504648; A549 ARE-Fluc cells, CellTiter-Fluor viability, 18-24 h; 390,000 compounds, 0.16% hits; note: % is set by controls: 0 for no effect and ±100 for the full control effect
#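 A549 ARE-Fluc cells in 5% FBS OPTI-MEM, 5000 cells/well, rested 2 h then exposed to compounds in concentration-response for 18-24 h at 37 °C. Viability by CellTiter-Fluor fluorescence (Ex 405/Em 525) after 30 min; luciferase luminescence (BugLite, 15 min, RT) read afterwards.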
# HepG2 tox: HepG2 cytotoxicity, counter-screen for TGF-b inhibitors | HepG2 CAGA-GFP viability, ATP luminescence, 18 h | Potency, µM (highest dose often 46.1 µM), without a hit: at the highest dose activity change, negative = cytotoxicity, usual class: cytotoxic | 410,000 compounds, 0.76% hits
#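 HepG2 CAGA-GFP cells (1000/well, DMEM with 1% FBS) received compound, then TGF-beta at 500 pg/mL final, and were incubated 18 hours at 37 degrees C. Viability was read by CellTiter-Glo luminescence. Media-only wells were set as complete cell-killing and DMSO as no toxicity.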
# TGFb inhibitor: inhibitors of TGF-b signaling; AID 588855; HepG2 CAGA-GFP TGF-b/SMAD3 reporter, GFP fluorescence, 18 h; TGF-beta stimulated, 500 pg/mL final; 410,000 compounds, 1.2% hits; Potency, µM (titrated, usually from 46.1 µM), for the others: top-dose activity, negative = inhibition, hits mostly inhibitors; note: % is set by controls: 0 for no effect and ±100 for the full control effect; nearly all actives have a fitted effect of over 65% in size
#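 Inhibition of TGF-beta-driven CAGA-GFP reporter expression in HEPG2 cells is measured by cellular GFP fluorescence after 18 h stimulation with 500 pg/mL recombinant TGF-beta in 1% FBS medium at 37 degrees C.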
# Nrf2 block: Nrf2 pathway inhibition. A549 ARE-Fluc reporter, luciferase luminescence, 18-24 h. Potency, µM (titrated, usually from 46 µM), for inactives: at the highest dose activity change, negative = inhibition, usual class: inhibitors. 360,000 compounds, 2.1% hits; note: % is set by controls: 0 for no effect and ±100 for the full control effect; nearly all actives have a fitted effect of over 60% in size
#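 A549 ARE_Fluc cells, 5000/well, 5% FBS OPTI-MEM; compounds in dose-response, 18-24 h at 37 °C/5% CO2; CellTiter-Fluor viability read (Ex 405/Em 525), then BugLite luciferase luminescence = Nrf2 activity.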
# An asterisk follows results filed as active; ? = inconclusive; . = not tested or not shown; [ ] = dose if it differs, or a comment. Shown are actives, neighbours in structure and some others; about 3.6% of the full set was active somewhere. Calls come from the whole dose curve; as a rule, active = well fitted curve in the direction sought with a large enough effect; inconclusive = small, poorly fitted or top-dose-only effect, or another doubt; inactive = no such curve, though single readings can be large; an effect the other way counts as inactive or inconclusive. Potency is the fitted concentration of half-maximal effect.
SMILES,Nrf2 activator,A549 tox,HepG2 tox,TGFb inhibitor,Nrf2 block
CCOC(=O)c1ccc(NC(=O)CCc2c(C)nc3c(c(C)nn3C(C)(C)C)c2C)cc1,-2%,-9%,-18%,?,?
COc1ccc([N+](=O)[O-])cc1NC(=O)C(C)c1ccccc1 (configuration not stated),11%,13%,1%,-11%,-13%
O=C(CCSc1ccccc1)OCn1nnc2ccccc2c1=O,3%,8%,-7%,4µM*,19%
CCOC(=O)C1=C(CS(=O)(=O)c2ccc(C)cc2)NC(=O)NC1c1ccc(C(C)C)cc1 (configuration not stated),0%,?,-58%,?,18µM*
CC(=O)Oc1ccc(/C(C)=N/N2CCN(Cc3ccc(C)cc3)CC2)cc1,0%,-1%,-8%,-13%,6%
COc1cccc(NC(=O)CN(C)C(=O)c2c(C)nn(Cc3ccc(C)cc3)c2Cl)c1,0%,-4%,-2%,?,-25%
COc1ccc(CNC(=O)[C@H](C)N2C(=O)N3CCc4c([nH]c5ccccc45)[C@@]3(C)C2=O)cc1OC,1%,-2%,-40%,-3%,16µM*
CCCCOC(=O)NC1CCc2cc(OC)c(OC)c(OC)c2-c2ccc(SC)c(=O)cc21 (configuration not stated),2%,?,0%,-80%,?
O=C(NCCS(=O)(=O)N1CCN(c2ccc(F)cc2)CC1)C1CC(=O)N(c2ccc(F)cc2)C1 (configuration not stated),0%,4%,3%,1%,.
Cc1nc2ccccc2c2oc(C(=O)NCCCN3CCCC(C)C3)cc12 (configuration not stated),8%,21µM*,-6%,-6%,?
CCOc1ccc(NC(=NCc2ccc3c(c2)OCO3)SC2CC(=O)N(c3ccc(OCC)cc3)C2=O)cc1 (configuration not stated),0%,-27%,-18%,-18%,15µM*
COC(=O)Nc1nnc(Cc2ccccc2)s1,0%,1%,-24%,16%,-3%
CCOC(=O)c1ccc(NS(=O)(=O)c2ccc(-c3cc(C)no3)cc2)cc1,-1%,-1%,-2%,-15%,-15%
O=C(Nc1c(Cl)cc([N+](=O)[O-])cc1Cl)c1cc(Cl)ccc1O,.,?,-63%,1.3µM*,?
O=C(O)c1ccc(N/N=C/C=C/c2ccc([N+](=O)[O-])o2)cc1,14µM*,?,-1%,27%,?
CN1CCN(c2cc(N3CCc4ccccc4C3)c(F)cc2[N+](=O)[O-])CC1,11%,-5%,16µM*,?,13%
Cc1ccc(NC(=O)c2cc(CC(C)C)nc3ccccc23)cc1,-2%,4%,-12%,0%,5.8µM*
CC(C)(C)c1nc(SCC(=O)NCc2cccs2)c2ccccc2n1,0%,1%,-1%,16%,23%
CCN1CCN(c2ncc(C(=O)Nc3ccccc3C(=O)OC)c3ccccc23)CC1,0%,18µM*,-31%,1%,4%
COC/C=C/C1=CC2=CC(=O)C(C)(OC(=O)c3cnc4ccccc4n3)C(=O)C2=CN1Cc1ccccc1 (configuration not stated),?,-13%,-17%,11µM*,6%
O=C(CSCc1ccc(F)cc1)Nc1ccc(N2CCOCC2)cc1N1CCOCC1,0%,1%,-2%,4%,-8%
Cn1ccsc1=NC(=O)c1ccc([N+](=O)[O-])o1,?,-17%,-75%,28µM*,-10%
CC(C)(CNc1ccc(S(=O)(=O)C(F)(F)F)cc1[N+](=O)[O-])N1CCOCC1,-1%,1%,-4%,-10%,23µM*
CC(=O)OCC(=O)[C@@]1(OC(C)=O)[C@@H](C)C[C@H]2[C@@H]3C[C@H](F)C4=CC(=O)C=C[C@]4(C)[C@@]3(F)[C@@H](O)C[C@@]21C,2%,5%,-22%,3%,0.0092µM*
O=c1oc(C2(O)CCCCC2)cc2ccc(/C=C/c3ccc(F)cc3)cc12,4%,-5%,-30%,-3%,-6%
SMILES,Nrf2 activator,A549 tox,HepG2 tox,TGFb inhibitor,Nrf2 block
COc1ccccc1N1C(=O)C2C3CC(c4ccccc4)C(C3)C2C1=O (configuration not stated),-1%,3%,5%,-23%,-8%
O=C(c1ccc2c(c1)OCCO2)N(Cc1cccnc1)c1nc2c(Cl)cccc2s1,0%,3%,-20%,?,.
CCc1ccc(C(=O)c2cnc3ccc(C)cc3c2S(=O)(=O)c2ccc(OC)cc2)cc1,21%,10%,-16%,-5%,?
COc1ccc2sc(-c3ccc(N(C)C)cc3)c(C#Cc3cncn3C)c2c1,5%,-1%,8.9µM*,?,-12%
O=C(CN1CCN(c2ccccn2)CC1)Nc1nc2ccccc2s1,6%,0%,-24%,-29%,-14%
CNc1sc(C(=O)c2ccccc2F)c(N)c1-c1nc2ccccc2s1,10µM*,-15%,-37%,-7%,?
Cc1ccc(N=C2SC(C(=O)Nc3ccc(OC(F)(F)F)cc3)C(N)=C2C(=O)Nc2c(C)cc(C)cc2C)cc1 (configuration not stated),-3%,?,11µM*,7.1µM*,?
O=C(NCCCN1CCOCC1)c1ccc2c(c1)N(Cc1ccccc1)C(=O)c1ccccc1S2,2%,-1%,-1%,0%,?
COc1ccc(N(C)C(=O)c2cc3c(s2)-c2c(C)cccc2OC3)c(OC)c1,4%,15%,-39%,?,21µM*
O=C(COC(=O)CCSc1ccccc1)Nc1ccccc1Br,-1%,9%,5%,5%,0%
COc1ccc(Nc2nc(-c3c(C)nc4ncccn34)cs2)cc1,10%,-21%,-25%,?,?
COc1ccc(N2CCN(C(=O)CCCn3nnnc3CN3CCOCC3)C(C)C2)cc1 (configuration not stated),0%,1%,-1%,18%,1%
O=C(Nc1ccc(Cn2cccn2)cc1)c1ccc(COc2ccccc2Br)cc1,1%,?,-18%,-15%,9.2µM*
Nc1nc(CSC(=S)N2CCOCC2)nc(Nc2ccccc2)n1,12%,8%,-29%,?,?
Cc1ccccc1N1CCN(c2ncnc3c2cnn3Cc2ccc(Cl)cc2)CC1,8%,-6%,-28%,?,18µM*
Cc1cc(NC(=O)c2ccc3c(c2)OCCO3)cc(-c2nc3ccccc3o2)c1O,-1%,-8%,-8%,-2%,?
COC(=O)c1[nH]c2ccc(C)cc2c1NC(=O)CN1CCN(c2ccccc2)CC1,0%,-19%,-20%,-8%,18µM*

# Bioassay records deposited in PubChem by National Center for Advancing Translational Sciences (NCATS).
